According to PubChem BioAssay (NCI):
About 83,000 compounds went through this panel and 20% of them were active in at least one assay; those are over-represented in the sample as a whole.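 48-hour exposure, single concentration, 96-well plates; percent growth endpoint where 0 means no net growth. Active: below 10.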 The source made the active and inactive calls.

system: NCI-H322M lung; assay: NCI-60 one-dose screen, 48 h (100 = growth as untreated, 0 = no growth, -100 = all killed); conditions: 10 µM unless noted

SMILES | growth
CC(C)=CCCC(C)c1ccc(C)c2c1OCN(CC1CCNCC1)C2 (centres undefined) | 99.1% (inactive)
COc1ccc(C2CC(c3ccc4c(c3)OCO4)=NN2C=O)cc1 (centres undefined) | 107% (inactive)
COc1cc(-c2nc3sc4c(c3c(=O)[nH]2)CCCCCC4)cc(OC)c1OC | 39% (inactive)
O=C(C(=O)N1CCOCC1)c1cn(CCCn2cc(C(=O)C(=O)N3CCOCC3)c3ccccc32)c2ccccc12 | 103% (inactive)
COc1ccc(/C=C2/SC(=Nc3c(C)nn(-c4ccccc4)c3N)NC2=O)cc1 | 39.1% (inactive)
C/C(=C\CCc1ccoc1)CC/C=C(\C)CCCN1CCOCC1 | 84.5% (inactive)
CO[C@H]1/C=C/O[C@@]2(C)Oc3c(C)c(O)c4c(O)c(c(/C=N/N5C(C)CN(Cc6ccc(C#N)cc6)CC5C)c(O)c4c3C2=O)NC(=O)/C(C)=C\C=C\[C@H](C)[C@H](O)[C@@H](C)[C@@H](O)[C@@H](C)[C@H](OC(C)=O)[C@@H]1C (some centres undefined) | 28.7% (inactive)
CCOC(=O)CNC(=O)C1(NC(=O)CNC(=O)OCc2ccccc2)CCCC1 | 109% (inactive)
COc1cnc2c(c1)C(=O)c1c-2n(CCCNC(C)C)c(=O)c2cc(F)ccc12 | -13.1% (active)
Nc1ccc2c(c1Br)Cc1ccccc1-2 | 114% (inactive)
O=C1OC2(c3ccccc31)c1ccccc1-c1ccccc12 | 103% (inactive)
CCCCCCCCN(CCO)CCCCCCCC | 96.1% (inactive)
Nc1ccc2c(c1)C(=O)c1cc(Cl)c(Cl)cc1-2 | 117% (inactive)
O=C(/C=C/c1cccc(Nc2ccnc3cc(Cl)ccc23)c1)c1ccc(Cl)cc1 | 67.3% (inactive)
